Rows were chosen to be rich in hits. Some 3.4% of all compounds tested hit in one or more screens of this group.
GPR151 ag: activators of human GPR151, primary screen, cell-based, PathHunter beta-arrestin, luminescence; PathHunter beta-arrestin GPR151 cells; activation, % at 11.2 µM; 650,000 compounds, 1% hits; in the data active = activation above about 4.9%
TEAD-YAP block: TEAD-YAP interaction inhibition, primary screen, TEAD-YAP interaction inhibitor project, luminescence, HEK-TIYL cells. TEAD-Gal4/YAP UAS-luciferase luminescence. inhibition, % at 9.12 µM. 640,000 compounds, 1.4% hits; in the data active = inhibition above about 32%
MITF primary: MITF inhibitors, primary screen, biochemical, AlphaScreen, human | AlphaScreen MITF homodimerization, bead proximity signal | AID 1259374, 2018 | Microphthalmia-associated transcription factor (Homo sapiens), O75030 | 650,000 compounds, 0.91% hits | inhibition, % at 2.6 µM; in the data active = inhibition above about 50%
FBW7 act: FBW7 E3 ligase activators, primary screen, biochemical, AlphaScreen, human; AlphaScreen FBW7–phospho-cyclin E peptide binding, activator screen; normalized activity (activation), % at 26.1 µM; 650,000 compounds, 0.13% hits; in the data active = normalized activity above about 1.9%;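 note: purified mutant Fbw7 with reduced substrate affinity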
Target sequence (Q969H0 whole entry, looked up): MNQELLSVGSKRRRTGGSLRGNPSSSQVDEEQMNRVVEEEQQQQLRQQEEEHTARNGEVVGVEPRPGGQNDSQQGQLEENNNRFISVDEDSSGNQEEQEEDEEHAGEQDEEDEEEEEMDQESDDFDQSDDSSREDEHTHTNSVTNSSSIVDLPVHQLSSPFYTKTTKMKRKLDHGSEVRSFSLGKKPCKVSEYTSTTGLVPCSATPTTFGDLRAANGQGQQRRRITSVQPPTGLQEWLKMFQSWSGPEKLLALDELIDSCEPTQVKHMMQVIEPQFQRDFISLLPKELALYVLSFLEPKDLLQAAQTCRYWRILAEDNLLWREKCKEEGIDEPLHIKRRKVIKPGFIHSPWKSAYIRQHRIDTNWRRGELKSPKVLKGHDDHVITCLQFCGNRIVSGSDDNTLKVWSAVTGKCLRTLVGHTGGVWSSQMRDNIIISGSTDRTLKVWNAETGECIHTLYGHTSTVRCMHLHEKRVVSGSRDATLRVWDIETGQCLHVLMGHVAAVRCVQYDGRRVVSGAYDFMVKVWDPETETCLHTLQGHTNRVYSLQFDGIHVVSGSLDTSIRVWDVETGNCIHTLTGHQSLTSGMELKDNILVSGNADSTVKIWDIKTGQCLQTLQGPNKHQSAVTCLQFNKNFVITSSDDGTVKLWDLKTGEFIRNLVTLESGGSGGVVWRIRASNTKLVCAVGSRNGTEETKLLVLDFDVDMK
MITF inh conf: MITF inhibitors, retest of hits, confirmation, biochemical, AlphaScreen, triplicate; shares compounds with MITF primary; AlphaScreen MITF homodimerization, biotin/His-MITF beads; inhibition, % at 2.6 µM; 4,700 compounds, 16% hits; AID 1259372, 2018;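 active = inhibition above a cutoff derived from the DMSO control wells, cut at about 28% in these data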;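 note: inhibitors lower the bead chemiluminescence by keeping MITF from dimerizing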
AS interf DR: AlphaScreen optical interference compounds, dose response, counter-screen, biochemical, HTS. IC50, µM. AID 1259373, 2018. AlphaScreen optical interference counterscreen, cell-free. 480 compounds, 6% hits. shares compounds with MITF primary; call rule not given here
AlphaScreen intf2: AlphaScreen optical interference compounds, counter-screen for MITF inhibitor project, biochemical, triplicate; shares compounds with MITF primary; LysRS AlphaScreen counterscreen, signal interference; inhibition, % at 2.6 µM; 4,700 compounds, 7.6% hits;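 active = inhibition above a cutoff derived from the DMSO control wells, cut at about 30% in these data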
Large screens that a line does not name were inactive (follow-up assays come after a bar, where shown).

COc1ccc(C(=O)C[n+]2cccc(Br)c2)cc1	none
CC(C)n1cnc2c(Nc3ccccc3)nc(Nc3ccc(C(F)(F)F)cc3)nc21	none
O=S1(=O)CCC(N2COc3c(cc(Cl)c4cccnc34)C2)C1 (centres undefined)	MITF primary 54.8 | MITF inh conf 39.4 | AlphaScreen intf2 91.2
CC(=O)c1ccc(S(=O)(=O)N(C2=NCCCS2)c2ccc(F)cc2)cc1	none
C=CCOC(=O)C1C(c2ccccc2)C(C(=O)O)C1c1ccccc1 (centres undefined)	none
COc1ccc(OCC(=O)Nc2ccc(-c3cc4ccccc4oc3=O)c(C)c2)cc1	none
CCN(CC(=O)Nc1cc(F)ccc1F)CC(=O)NC(C)C	MITF primary 62.9 | MITF inh conf inactive | AlphaScreen intf2 inactive
Clc1ccccc1CN1CCN(C2CCCCC2)CC1	MITF primary 65 | MITF inh conf inactive | AlphaScreen intf2 inactive
Cc1ncc(CO)c(/C=N/NC(=S)Nc2cccc(S(=O)(=O)N(C)C)c2)c1O	MITF primary 68 | MITF inh conf inactive | AlphaScreen intf2 inactive
CCN1CCCC1CNCc1csc(-c2ccc(Cl)cc2)n1 (centres undefined)	MITF primary 57 | MITF inh conf inactive | AlphaScreen intf2 inactive
CCN1CCN(CC(=O)N/N=C/c2ccc(C(C)C)cc2)CC1	MITF primary 52 | MITF inh conf inactive | AlphaScreen intf2 inactive
CN(C)S(=O)(=O)c1ccc(-c2cn3ccccc3n2)cc1	none
CCOCCCNC(=O)Nc1cccc(Cl)c1	none
Cc1ccc2nc(SCC(=O)Nc3nccs3)c(C)cc2c1	none
COc1cc(CN2CCN(Cc3cccc(Br)c3)CC2)cc(OC)c1OC	MITF primary 69 | MITF inh conf inactive | AlphaScreen intf2 inactive
O=C(c1ccco1)N1CCN(Cc2ccccc2[N+](=O)[O-])CC1	MITF primary 75.7 | MITF inh conf inactive | AlphaScreen intf2 inactive
C=CCc1ccccc1OCCOCCN1CCOCC1	MITF primary 72 | MITF inh conf inactive | AlphaScreen intf2 inactive
CC12CCc3ccccc3C1(C)OC(=O)O2 (centres undefined)	none
FC(F)(F)c1ccccc1CN1CCN(C2CCCCCC2)CC1	MITF primary 78 | MITF inh conf inactive | AlphaScreen intf2 inactive
COc1ccc(-c2cc(C(=O)NCc3cccnc3)no2)cc1	none
O=C(NCCCn1ccnc1)C(=O)NCC1OCCCN1S(=O)(=O)c1ccccc1 (centres undefined)	MITF primary 66 | MITF inh conf 35 | AlphaScreen intf2 45
O=C(NCC1COc2ccccc2O1)c1ccc(CN2CCc3ccccc3C2)[nH]c1=O (centres undefined)	none
Fc1cccc(-c2nc3cccnc3nc2-c2cccc(F)c2)c1	none
CN1CCN(Cc2cc(Br)c(O)c3ncccc23)CC1	TEAD-YAP block 83.8, MITF primary 104.8 | MITF inh conf 112.9 | AlphaScreen intf2 100.6
CCOC(=O)C1CCCN(C2CC(=O)N(c3ccc(F)cc3)C2=O)C1 (centres undefined)	none
C=CCn1c(=O)c(C(=O)Nc2ccc(C)c(Cl)c2)c(O)c2ccccc21	none
CCOc1ccccc1CN1CCN(S(=O)(=O)c2ccc(Cl)cc2)CC1	MITF primary 61.4 | MITF inh conf inactive | AlphaScreen intf2 inactive
CCC(C)NCCOc1ccccc1F (centres undefined)	MITF primary 53 | MITF inh conf inactive | AlphaScreen intf2 inactive
NC(=O)c1ccc(-n2c(CCC(=O)O)ccc2-c2ccccc2)cc1	none
COc1ccc(CCNc2nc(-c3sc(C)nc3C)cs2)cc1OC	MITF primary 70.6 | MITF inh conf inactive | AlphaScreen intf2 inactive
CCOC(=O)C1CCN(C(=O)c2ccc(N3CC4CC(C3)c3cccc(=O)n3C4)c(NC(=O)c3ccc(C(C)(C)C)cc3)c2)CC1 (centres undefined)	MITF primary 67.2 | MITF inh conf inactive | AlphaScreen intf2 inactive
O=C(Nc1ccc2[nH]ncc2c1)C1CN(Cc2ccccc2)CC1c1ccc(F)cc1 (centres undefined)	none
Cc1ccc(S(=O)(=O)N(C)c2ccc(C(=O)N3CCCCC3)cc2)cc1	none
Cc1ccccc1CN1CCC2(CCC(CNC(=O)CCn3cncn3)O2)CC1 (centres undefined)	none
